Assay results published in PubChem BioAssay.
The source made the active and inactive calls.

Legend:
[1] = compound effects on lung adenocarcinoma cell viability – A549, calcein-AM fluorescence, 48 h, basal, profiling panel (AID 1162); settings: higher = more signal
[2] = compound effects on differentiated 3T3-L1 adipocyte viability – cell-based, 3T3-L1 adipocytes, calcein-AM fluorescence, 48 h, basal, profiling panel (AID 1163); settings: 3T3-L1 adipocytes viability, higher = more signal
[3] = compound effects on hepatocellular carcinoma cell viability – HepG2, calcein-AM fluorescence, 48 h, basal, profiling panel (AID 1164); settings: higher = more signal
[4] = compound effects on multiple myeloma cell viability – MM1S, calcein-AM fluorescence, 48 h, basal, profiling panel (AID 1165); settings: higher = more signal;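 further: viability of MM1S multiple myeloma cells under basal unstimulated conditions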
[5] = calcein-AM signal in unstimulated myeloma cells – cell-based, calcein-AM fluorescence, 48 h, PK04 Diversity Set, profiling panel (AID 1166); settings: RPMI8226 myeloma viability, higher = more signal;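 further: cells grown under basal conditions without added stimulus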
[6] = JC-1 mitochondrial signal, unstimulated HepG2 cells – cell-based, JC-1 fluorescence, 24 h, 100 nL compound, profiling panel (AID 1167); settings: HepG2 mitochondrial potential, higher = more signal
[7] = JC-1 mitochondrial signal, unstimulated adipocytes – cell-based, JC-1 fluorescence, 3T3-L1 adipocytes, 24 h, 100 nL compound, profiling panel (AID 1168); settings: JC-1 mitochondrial fluorescence, higher = more signal, called active from +8 up or from −8 down
[8] = JC-1 mitochondrial signal, unstimulated myeloma cells – cell-based, JC-1 fluorescence, RPMI8226, 24 h, 100 nL compound, profiling panel (AID 1169); settings: JC-1 mitochondrial potential fluorescence, higher = more signal
[9] = JC-1 mitochondrial signal, unstimulated MM1S myeloma – cell-based, JC-1 fluorescence, 24 h, 100 nL compound, profiling panel (AID 1170); settings: MM1S mitochondrial potential, higher = more signal
[10] = resazurin metabolic signal in A549 cells – cell-based, resazurin fluorescence, 24 h, PK04 Diversity Set, profiling panel (AID 1171); settings: A549 viability, higher = more signal, called active from +8 up or from −8 down
Further: test concentration not given here.

Structure (SMILES)	z-score [1]	z-score [2]	z-score [3]	z-score [4]	z-score [5]	z-score [6]	z-score [7]	z-score [8]	z-score [9]	z-score [10]
CCCc1cc2c(n1CCc1ccc(Cl)cc1)C(C)C1CN(C(=O)c3ccccc3)C(C)(C(=O)OC)C21 (stereo not given)	-1.7	1.33	-0.534	-3.25	-4.74	4.02	-1 (inactive)	-0.78	-1.19	-1.94 (inactive)
CC1=C([C@H](O)CCc2ccccc2)[C@H](CO)n2c(=O)n(-c3ccccc3)c(=O)n2C1	0.229	0.273	0.862	0.5	0.874	-0.303	0.603 (inactive)	-0.237	-1.16	-0.331 (inactive)
[N-]=[N+]=NCc1ccccc1[C@@H]1OC(c2ccc(OCCCO)cc2)=N[C@]1(Cc1ccccc1N=[N+]=[N-])C(=O)NCC(O)CO (stereo not given in full)	-0.619	0.0728	-0.326	-1.78	-1.57	-0.686	0.265 (inactive)	-1.2	-0.6	-1.09 (inactive)
CCCCCC1=C2CNC(Cc3ccccc3)(C(=O)OC)C=C2C(C)C1=O (stereo not given)	-1.33	0.598	-1.14	-2.69	-3.65	1.14	-1.55 (inactive)	-0.608	-0.32	-0.605 (inactive)
CC1CC/C=C\[C@H]2OC34C=CCN(C(C)(C)C)C(=O)[C@H]3N(CCCO)C(=O)[C@@H]4C2C(=O)O1 (stereo not given in full)	-0.459	0.0593	-0.869	1.15	-0.339	-0.749	-0.274 (inactive)	-0.0634	0.522	-0.0125 (inactive)
COCCn1c(C(=O)N(C)C)cc2c1C[C@H]1CN(C(=O)c3ccccc3)[C@@](Cc3ccc(OC)cc3)(C(=O)OC)[C@@H]21	-0.615	-0.61	0.33	-0.479	-0.843	0.564	-0.722 (inactive)	0.0961	-1.52	-0.437 (inactive)
COC(=O)C(CC#Cc1ccc2c(c1)[C@]1(C(=O)N2)[C@H](c2ccccc2OCCO)N2[C@H](c3ccccc3)[C@H](c3ccccc3)OC(=O)[C@H]2[C@@H]1C(=O)N1CCc2cc(OC)c(OC)cc2C1)C(=O)OC	0.734	-0.19	2.08	0.857	-0.0217	-0.112	2.3 (inactive)	-0.941	-1.47	-0.63 (inactive)
CCOC(=O)C1=CC[C@@H](c2ccc(OC)cc2)N(S(=O)(=O)c2ccc(C)cc2)[C@H]1CC	0.33	0.815	0.945	-1.25	-1.45	5.4	1.53 (inactive)	-0.301	-1.99	0.198 (inactive)
Cc1ccc(N2C(=O)c3ccccc3[C@](C)(C(=O)NCCCN(C)C)[C@@H]2c2ccc(CO)cc2)nc1	0.235	0.85	-0.153	-0.629	-0.444	-0.53	-0.419 (inactive)	-0.884	-0.29	0.31 (inactive)
NC(=O)NCC#Cc1ccc2c(c1)[C@]1(C(=O)N2)[C@H](c2ccc(OCCO)cc2)N2[C@H](c3ccccc3)[C@H](c3ccccc3)OC(=O)[C@H]2[C@@H]1C(=O)O	-0.295	1.09	-0.21	-1.9	0.111	-1.9	-0.469 (inactive)	-0.278	-1.08	0.253 (inactive)
O=C1C[C@@](C(=O)NC2CC2)(c2ccc([N+](=O)[O-])cc2)[C@@H](c2ccc(CO)cc2)N1C1CCCCC1	1.91	1.24	-0.0212	-0.177	-1.3	1.28	0.0821 (inactive)	-0.00601	-1.18	1.04 (inactive)
COc1ccc(C(O)C2C=CC3C(=O)N(C)C(=O)C3N2N(c2ccccc2)c2ccccc2)cc1 (stereo not given)	-0.738	-0.863	0.132	0.513	-0.556	-0.93	-1.3 (inactive)	-0.544	-0.426	-0.691 (inactive)
COC(=O)[C@]1(CCC(=O)OC(C)(C)C)N=C(c2ccc(OCCCO)cc2)O[C@@H]1c1ccccc1N=[N+]=[N-]	-1.31	1.25	-0.527	-2.84	-3.53	0.874	1.78 (inactive)	-1.02	-1.57	-1.46 (inactive)
CCOC(=O)C1=CC[C@@H](c2ccc(OC)cc2)N(S(=O)(=O)c2ccc(C)cc2)[C@H]1c1ccc(C)cc1	-0.35	-1.09	0.65	0.632	0.583	2.39	-0.717 (inactive)	0.859	-0.897	0.302 (inactive)
COC(=O)[C@@]1(Cc2ccccc2)[C@H]2c3cc(C(=O)N(C)C)n(Cc4ccc(S(C)(=O)=O)cc4)c3C[C@H]2CN1C(=O)c1ccccc1	-1.12	1.09	-0.827	0.0168	-1.39	2.64	-1.06 (inactive)	-0.656	0.485	-1.59 (inactive)
COC(=O)[C@@]1(Cc2ccccc2)[C@H]2c3cc(C(=O)N(C)C)n(CCO)c3C[C@H]2CN1C(=O)c1ccccc1	-1.33	0.18	-0.28	-0.0531	-1.99	-0.92	-2.92 (inactive)	0.127	-0.787	-0.723 (inactive)
N#Cc1ccc(C(O)C2C=CC3C(=O)NC(=O)C3N2Nc2ccc(Cl)cc2Cl)cc1 (stereo not given)	-0.918	0.325	-0.726	-0.399	-0.408	-1.35	-1.05 (inactive)	-0.356	0.153	-0.123 (inactive)
N#Cc1ccc(-c2cccc(=O)o2)cc1	-0.719	-1.13	0.37	-0.0271	-0.394	-0.875	0.492 (inactive)	0.0366	-0.548	-0.0498 (inactive)
COc1ccc([Si](C)(C)[C@@H]2[C@@H](CC(=O)N(CCO)Cc3ccccc3)O[C@]3(C(=O)N(Cc4ccc(N5C(=O)c6cccc7cccc5c67)cc4)c4ccccc43)[C@H]2C)cc1	-0.538	0.427	-1.43	-1.82	-3.52	-0.038	0.161 (inactive)	-1.02	-1.18	-1.51 (inactive)
COc1ccc(C(O)C2C=CC3C(=O)N(c4ccccc4)C(=O)C3N2Nc2ccc(C#N)cc2)cc1OCc1ccccc1 (stereo not given)	0.233	-0.735	0.753	0.333	-0.692	-0.974	-1.14 (inactive)	-0.137	-0.222	0.141 (inactive)
C=C(C)[C@@H]1CC=C(C(O)C2C=CC3C(=O)N(c4ccccc4)C(=O)C3N2Nc2ccc([N+](=O)[O-])cc2)CC1 (stereo not given in full)	0.485	0.153	0.736	-0.807	-0.493	-0.307	-2.47 (inactive)	-0.507	0.451	-0.963 (inactive)
CN(C)CCCNC(=O)[C@@]1(C)c2ccccc2C(=O)N(Cc2ccc(OC(F)(F)F)cc2)[C@H]1c1ccc(CO)cc1	0.173	0.886	-0.261	-0.0385	0.513	1.88	-0.422 (inactive)	-0.136	0.197	0.074 (inactive)
C=C(CCCC)/C(=C/C[C@H](OC(=O)c1ccncc1)c1cccc(OCCO)c1)c1cnc2ccccc2c1	1.35	-0.893	0.0815	-3.37	-2.3	0.99	-1.16 (inactive)	-0.817	-0.718	0.588 (inactive)
CN(C)CCCC[C@@H]1NC(=O)[C@@H]2C[C@H](C(=O)NCCCCCCNC(=O)CS)[C@H](c3ccc(O)cc3)N2C1=O	-0.121	-0.145	0.548	-0.0172	0.381	-0.175	0.207 (inactive)	-0.223	-0.136	0.579 (inactive)
C=CCC(OC(C)=O)[C@@H]1[C@@H](N(Cc2ccc(-c3cccc(C(F)(F)F)c3)o2)C(=O)c2ccc(-c3ccccc3)cc2)c2cc(OCCCO)ccc2N1C(=O)c1ccc2ccccc2c1 (stereo not given in full)	0.965	1.28	0.612	0.0723	-0.164	2.76	-0.081 (inactive)	0.677	0.681	0.919 (inactive)
COc1ccc([Si](C)(C)[C@H]2[C@H](CCO)O[C@@]3(C(=O)N(Cc4cccc(N5C(=O)c6ccccc6Oc6ccccc65)c4)c4ccccc43)[C@@H]2C)cc1	-1.24	0.508	-4.22	-2.87	-4.3	-0.19	2.27 (inactive)	-1.03	-1.84	-2.25 (inactive)
CN1C(=O)C2C(C1=O)C1C=C(c3ccc(CO)cc3)C2C(C2CC2)N1C (stereo not given)	0.632	1.29	-0.799	0.535	-0.594	0.399	-0.768 (inactive)	0.178	-0.0509	-0.694 (inactive)
